Screening data as filed in PubChem BioAssay.
This is a sample that favours compounds with a hit; in the whole collection about 10% have one here.
Gal4-VP16 FLuc = VP16 counterscreen qHTS for inhibitors of ROR gamma transcriptional activity | Drosophila S2 Gal4-VP16 UAS-luciferase, luminescence, 20 h | Potency, µM (doses to about 53.6 µM), without a hit: top-dose activity, negative = inhibition, hits mostly inhibitors | 310,000 tested, 3.5% active | AID 2546, 2010;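 note: Gal4-VP16 expression switched on by copper sulfate through the metallothionein promoter; % is set by controls: 0 for no effect and ±100 for the full control effect; nearly all actives have a fitted effect of over 50% in size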
KB-V1 MDR tox = qHTS assay for MDR1-selective chemotherapeutics: Primary screen using the drug-selected MDR subline cells KB-V1 | 400,000 tested, 3.4% active | Potency, µM (top dose mostly 46.1 µM), hits mostly cytotoxic | AID 1347076, 2019 | KB-V1 MDR cells viability, CellTiter-Glo, 72 h; note: % is set by controls: 0 for no effect and ±100 for the full control effect; nearly all actives have a fitted effect of over 60% in size
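Following 72 h at 37 degrees C with compound, KB-V1 cell viability was read by CellTiter-Glo luminescence, medium being phenol-red-free DMEM plus 10% FBS; concentration-response parameters came from normalized, curve-fitted qHTS data.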
RORgamma inh = qHTS for inhibitors of ROR gamma transcriptional activity; Drosophila S2 Gal4-RORgamma UAS-luciferase reporter, 20 h; AID 2551, 2010; 310,000 tested, 5.4% active; Potency, µM (titrated, usually from 53.6 µM), for the others: at the highest dose activity change, negative = inhibition, actives largely listed as inhibitors; Nuclear receptor ROR-gamma (Mus musculus), P51450; note: % is set by controls: 0 for no effect and ±100 for the full control effect; nearly all actives have a fitted effect of over 60% in size
Target sequence (P51450 whole entry, looked up, the tested form may be a part): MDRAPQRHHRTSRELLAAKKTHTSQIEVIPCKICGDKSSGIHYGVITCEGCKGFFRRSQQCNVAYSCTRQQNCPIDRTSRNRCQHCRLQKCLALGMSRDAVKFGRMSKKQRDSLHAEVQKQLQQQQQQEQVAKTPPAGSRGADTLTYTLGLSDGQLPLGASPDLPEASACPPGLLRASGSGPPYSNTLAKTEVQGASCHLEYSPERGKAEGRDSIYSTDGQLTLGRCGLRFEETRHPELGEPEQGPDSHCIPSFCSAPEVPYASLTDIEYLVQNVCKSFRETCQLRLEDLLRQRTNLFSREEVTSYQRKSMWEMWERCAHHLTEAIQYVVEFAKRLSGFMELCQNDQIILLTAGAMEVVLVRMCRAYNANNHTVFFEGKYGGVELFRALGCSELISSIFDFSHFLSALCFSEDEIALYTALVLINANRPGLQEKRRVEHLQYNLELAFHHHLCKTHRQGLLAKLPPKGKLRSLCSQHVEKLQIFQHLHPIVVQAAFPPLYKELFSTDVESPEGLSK
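Compounds are pin-transferred onto Drosophila Schneider cells expressing a copper-inducible Gal4–ROR gamma transactivation domain fusion. After 1 hr, copper sulfate is added to 700 uM final; luciferase is read 20 hr later.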
SW480 rerep = A quantitative high throughput screen for small molecules that induce DNA re-replication in SW480 colon adenocarcinoma cells. SW480 DNA re-replication, Hoechst DNA content imaging, 48 h. 340,000 tested, 1.8% active. AID 624297, 2012. Potency, µM (highest dose often 46.1 µM), without a hit: top-dose re-replication activation, most hits filed as activators; note: % of control where 0% means no effect; nearly all actives have a fitted effect of over 55% in size
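SW480 cells exposed to compounds for 48 hr at 37 C, 5% CO2, then Hoechst-stained 40 min. Nuclear DNA content imaged by fluorescence scanning (405 nm excitation, 500-530 nm emission); re-replication scored as increased high-intensity nuclei.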
KB-3-1 cytotox = qHTS assay for MDR1-selective chemotherapeutics: Primary screen using the parental adenocarcinoma cell KB-3-1; KB-3-1 viability, CellTiter-Glo ATP luminescence, 72 h; Potency, µM (series often up to 46.1 µM), most hits filed as cytotoxic; 400,000 tested, 1.4% active; AID 1347075, 2019; note: % is set by controls: 0 for no effect and ±100 for the full control effect; nearly all actives have a fitted effect of over 60% in size
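Cells are dispensed, compounds pinned in, plates held at 37 °C for 72 h, then CellTiter-Glo is added and luminescence read after 10 minutes. Cell line: parental KB-3-1 in phenol-red-free DMEM, 10% FBS.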
MCF10A rerep = A quantitative high throughput screen for small molecules that induce DNA re-replication in MCF 10a normal breast cells; MCF 10A DNA re-replication, Hoechst nuclear intensity, 48 h; Potency, µM (top dose mostly 46.1 µM), for inactives: top-dose activity, positive = re-replication, hits mostly activators; 350,000 tested, 2.9% active; note: % of control where 0% means no effect; nearly all actives have a fitted effect of over 50% in size
* marks the source's active call; other numbers are inactive results; i = inactive; ? = inconclusive; nt = no result given; [ ] = another dose, or the depositor's remark. Calls come from the whole dose curve; as a rule, active = well fitted curve in the direction sought with a large enough effect; inconclusive = small, poorly fitted or top-dose-only effect, or another doubt; inactive = no such curve, though single readings can be large; an effect the other way counts as inactive or inconclusive. Potency is the fitted concentration of half-maximal effect.

SMILES	Gal4-VP16 FLuc	KB-V1 MDR tox	RORgamma inh	SW480 rerep	KB-3-1 cytotox	MCF10A rerep
CC(=O)NC(C)(c1ccccc1)c1nc(-c2csc3ccccc23)cs1 (stereo not drawn)	nt	i	nt	nt	i	nt
Nc1c(C(=O)N/N=C/c2ccccc2Cl)oc2nc(-c3ccccc3)cc(-c3ccco3)c12	3%	i	13%	18µM*	?	8.2µM*
Cc1ccc(C)c(N(CC(=O)NCc2ccco2)C(=O)CCC(=O)Nc2nccs2)c1	1%	i	-5%	-34%	i	-1%
CCCCN(Cc1ccco1)C(=O)Cn1ncc2c(=O)oc3ccc(C)cc3c21	-3%	?	1.4µM*	-9%	i	-3%
CCNC(=S)N1CCC(Cc2ccccc2)CC1	8%	i	18%	-7%	i	7%
Cc1cccc(NC(=O)c2cccc(N3C(=O)C4C5CCC(C5)C4C3=O)c2)c1C (stereo not drawn)	4%	8.2µM*	10%	4%	i	2%
CCc1ccc(NC(=O)c2sc3ncnc(N(C)C4CCCCC4)c3c2C)cc1	nt	i	nt	nt	i	nt
O=C(N/N=C\C=C\c1ccc2c(c1)OCO2)c1ccc(F)cc1	5.6µM*	i	2.2µM*	-19%	i	?
COc1ccc(NC(=O)Nc2nnc(N(C)C3CCCCC3)s2)c(OC)c1	nt	i	nt	nt	i	nt
O=C(Nc1ccccc1C(F)(F)F)c1cc2nc(-c3ccccc3)cc(-c3ccccc3)n2n1	nt	?	nt	nt	i	nt
COc1ccc(C2=CCN3CCCCC3C2)c(-c2ccc(OC)c(OC)c2)c1 (stereo not drawn)	nt	?	nt	2%	?	8.2µM*
O=C(c1cc(C2CC2)nn1-c1ccccc1)N1CCN(c2ncc(C(F)(F)F)cc2Cl)CC1	nt	16µM*	nt	-2%	i	13µM*
Nc1c(NC2CCCCC2)c2ccccc2oc1=O	0%	16µM*	-22%	2%	i	2%
FC(F)(F)c1cccc(Oc2cc(C(F)(F)F)nc(-c3ccccn3)n2)c1	6%	?	-9%	-8%	i	13%
NNc1nc(-c2ccccc2)c2cc(Br)ccc2n1	-14%	i	2.5µM*	27%	i	?
CC(C)n1c(O)c(N=NC(=O)C2COc3ccccc3O2)c2ccccc21 (stereo not drawn)	25%	16µM*	?	?	i	13µM*
Nc1ncnc2c1ncn2[C@@H]1O[C@H](CNC(=O)[C@@H](N)Cc2ccc(C(=O)c3ccccc3)cc2)[C@@H](O)[C@H]1O	nt	i	nt	nt	i	nt
C=C(C)C1(O)OC(=O)C=C1OC (stereo not drawn)	11µM*	?	13µM*	?	i	?
COc1ccc(N2C(=O)CC(NNC(=O)c3cc(C)oc3C)C2=O)cc1 (stereo not drawn)	4%	i	37%	6%	i	2.6µM*
Cc1cccc(NC(=S)NCc2ccncc2)c1C	2%	i	-14%	-2%	i	5%
COc1ccc(/C=c2\s/c(=C/C(=O)c3ccc(C)cc3)[nH]c2=O)cc1OC	?	i	13µM*	23%	i	13µM*
CCOC(=O)CSC1=C(C#N)C(c2ccc(C)cc2)C(C(=O)OC)C(=O)N1 (stereo not drawn)	6%	i	28%	-8%[9.22 µM]	i	3%
COc1cccc(C(=O)Nc2nnc(S(=O)(=O)N3CCCc4ccccc43)s2)c1	nt	i	nt	nt	i	nt
Cc1ccc(OC(=O)CSc2nnc(-c3ccc4c(c3)OCO4)o2)c(C)c1	nt	?	nt	nt	i	nt
COc1ccc(CNC(=O)CSc2nn3c(=O)c(C(C)(C)C)nnc3s2)cc1OC	2%	i	3.5µM*	-45%[1.84 µM]	i	-17%
SMILES	Gal4-VP16 FLuc	KB-V1 MDR tox	RORgamma inh	SW480 rerep	KB-3-1 cytotox	MCF10A rerep
NC(=O)c1ccc(C[C@H](C(=O)O)N2C(=O)c3ccc(C(=O)O)cc3C2=O)cc1	-3%	nt	-1%	nt	nt	nt
Cc1ccc(NC(=O)Nc2c(C)n(C)n(-c3ccccc3)c2=O)c(Cl)c1	nt	?	nt	nt	i	nt
COc1ccccc1/C(C)=N/NC(=O)c1nnn(-c2nonc2N)c1C(C)C	-29%	i	7.1µM*	0%	i	-7%
COc1ccc(OC)c(CN(CCN2CCOCC2)C(=O)Nc2cccc(Cl)c2)c1	-1%	3.7µM*	40%	13%	i	22%
O=C(O)c1ccc(NC2=C(Cl)C(=O)c3ccccc3C2=O)cc1	5%	i	?	?	?	?
Cc1ccc(OCC(=O)NC2=NCCS2)cc1	0%	i	5%	15%	i	35%
CC(=O)Oc1ccc(N(c2ccccc2)S(=O)(=O)c2ccc(C)cc2)cc1	-10%	15µM*	10%	?	?	?
CCOc1ccc(S(=O)(=O)NCCCn2ccnc2)cc1	nt	?	nt	-8%	i	23µM*
FC(F)(F)c1cc(-c2ccccc2)nc2cc(-c3ccc(Br)cc3)nn12	nt	i	nt	nt	i	nt
CO/N=C1/c2cc(OC)ccc2O[C@@H](c2cccc(OC)c2)[C@H]1O	-24%[10 µM]	nt	?	nt	nt	nt
c1ccc2[nH]c(NN=C3CCCCCC3)nc2c1	?	i	11µM*	-8%	i	-1%
Cc1ccc2oc(Nc3nc(-c4ccccc4)cc(=O)[nH]3)nc2c1	-14%	?	2.8µM*	?	?	21µM*
COC(=O)C1=CO[C@@H](C)[C@@H]2CN3CCc4c([nH]c5ccccc45)[C@@H]3C[C@H]12	-12%	nt	18%	nt	nt	nt
Cc1nc(NNC(=O)c2ccc([N+](=O)[O-])cc2)cc(-c2ccccc2)n1	7.9µM*	?	2.2µM*	-1%	i	0%
Cn1c(=O)c2c(nc(SCCN3CCOCC3)n2Cc2cccc3ccccc23)n(C)c1=O	2%	4.1µM*	-14%	0%	i	-2%
CCOC(=O)Cc1cc(=O)[nH]c(Nc2nc3ccccc3o2)n1	16µM*	?	10µM*	1%	i	7%
CCOc1ccc(C2C(C#N)=C(N)SC(N)=C2C#N)cc1OCC	7.9µM*	i	-28%	6%	i	-1%
